# Laboratory results as given in PubChem BioAssay (Tox21).
# Unmarked numbers belong to inactive results. Results filed as inconclusive are left out. Entries that show only a call come without a potency. The source made the active and inactive calls. Unless noted, calls follow the shape of the dose curve; as a rule, active = well fitted curve in the direction sought with a large enough effect in the repeat runs; inconclusive = weak or mixed curves; inactive = no such curve, though single readings can be large; an effect the other way counts as inactive or inconclusive.
# Columns and labels:
# [1] = qHTS assay to identify small molecule agonists of the hypoxia (HIF-1) signaling pathway - cell viability counter screen (AID 1224844; calls by dose curve; also: nearly all actives have a fitted effect of over 50% in size)
# In short: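 HRE-bla ME-180; 0.5% dFBS; cpd 17 h, 37C, 5% CO2; CellTiter-Glo lum., 30 min RT, post-FRET read, same wells.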
# [2] = qHTS assay to identify small molecule agonists of H2AX (AID 1224845; active = well fitted activation curve with a large enough effect in the signal ratio in the repeat runs, not every such curve was filed as active; the % refers to the signal ratio)
# In short: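 Wild-type CHO-K1 cells, plated overnight, exposed 3hr at 37C to 15 concentrations (0.76% DMSO final). Lysed, then HTRF anti-pH2AX (S139) cryptate and anti-H2AX-d2 antibodies, 24 hr room temperature; 665/620 nm emission read.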
# [3] = qHTS assay to identify small molecule agonists of H2AX - cell viability counter screen (AID 1224847; calls by dose curve; also: top concentration of the series differs between compounds; nearly all actives have a fitted effect of over 30% in size)
# In short: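 Cells plated first: CHO-K1, 1000 per well in 10% FBS medium, incubated overnight at 37C. Then 15-point compound titration added (final DMSO 0.76%) for 3 hr. Finally CellTiter-Glo added and luminescence read.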
# [4] = qHTS RealTime-Glo MT Cell Viability Assay in HepG2 cells - 24 hour (AID 1224867); also: nearly all actives have a fitted effect of over 50% in size
# In short: (§1)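 Luminescence read-out: viable HepG2 cells reduce a prosubstrate to a NanoLuc substrate, giving a signal proportional to live cell number. Reads taken at 0, 8, 16, 24, 32 and 40 h of compound exposure at 37 C.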
# [5] = qHTS RealTime-Glo MT Cell Viability Assay in HEK293 cells - 32 hour (AID 1224868); also: nearly all actives have a fitted effect of over 50% in size; also: potency is read from the fitted curve at half-maximal effect
# In short: (§2)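 Nonlytic real-time viability readout: viable cells convert prosubstrate to NanoLuc substrate, giving luminescence proportional to live cell number. HEK293, 600 cells/well, compound added after 5 h, continuous culture at 37 C.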
# [6] = A CellTox Green Cytotoxicity Assay to monitor cytotoxicity in HEK293 cells - 0 hour (AID 1224869); also: nearly all actives have a fitted effect of over 50% in size
# In short: (§3)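 Tox21 screen in HEK293: membrane-impermeant cyanine dye fluoresces on binding dead-cell DNA; compound pinned 5 h post-seeding, plates held at 37 C, signal read repeatedly through 40 h.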
# [7] = qHTS RealTime-Glo MT Cell Viability Assay in HepG2 cells - 40 hour (AID 1224870); also: nearly all actives have a fitted effect of over 50% in size
# In short: (§4)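 HepG2 cells (600/well) mixed with RealTime-Glo MT reagent, settled 5 h at 37 C/5% CO2 before compound addition. Nonlytic NanoLuc luminescence from viable-cell prosubstrate reduction read repeatedly during 40 h treatment at 37 C.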
# [8] = A CellTox Green Cytotoxicity Assay to monitor cytotoxicity in HEK293 cells - 40 hour (AID 1224871); also: nearly all actives have a fitted effect of over 45% in size
# In short: as §3
# [9] = qHTS RealTime-Glo MT Cell Viability Assay in HEK293 cells - 16 hour (AID 1224872); also: nearly all actives have a fitted effect of over 50% in size; also: potency is read from the fitted curve at half-maximal effect
# In short: as §2
# [10] = qHTS RealTime-Glo MT Cell Viability Assay in HepG2 cells - 8 hour (AID 1224873); also: nearly all actives have a fitted effect of over 55% in size
# In short: as §4
# [11] = qHTS RealTime-Glo MT Cell Viability Assay in HEK293 cells - 40 hour (AID 1224874); conditions: RealTime-Glo luminescence; max response: stronger effect = lower value; also: nearly all actives have a fitted effect of over 50% in size; also: potency is read from the fitted curve at half-maximal effect
# In short: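 HEK293 + NanoLuc + prosubstrate, 600 cells/well; 5 h, 37 C/5% CO2; compound 23 nL in DMSO by pintool; 37 C; luminescence read at 0, 8, 16, 24, 32 and 40 h time points.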
# [12] = A CellTox Green Cytotoxicity Assay to monitor cytotoxicity in HepG2 cells - 16 hour (AID 1224876); also: nearly all actives have a fitted effect of over 45% in size
# In short: (§5)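 Measurements at 0, 8, 16, 24, 32 and 40 h of treatment captured CellTox Green fluorescence in HepG2 cells that had been co-plated with reagent and preincubated 5 h at 37 C/5% CO2.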
# [13] = qHTS RealTime-Glo MT Cell Viability Assay in HepG2 cells - 32 hour (AID 1224877); also: nearly all actives have a fitted effect of over 55% in size
# In short: as §1
# [14] = A CellTox Green Cytotoxicity Assay to monitor cytotoxicity in HepG2 cells - 24 hour (AID 1224878); also: nearly all actives have a fitted effect of over 45% in size
# In short: as §5
# [15] = A CellTox Green Cytotoxicity Assay to monitor cytotoxicity in HepG2 cells - 40 hour (AID 1224879); also: nearly all actives have a fitted effect of over 40% in size
# In short: as §5
# [16] = qHTS assay to identify small molecule agonists of the hypoxia (HIF-1) signaling pathway (AID 1224846; active = well fitted activation curve with a large enough effect in the signal ratio in the repeat runs, not every such curve was filed as active; the % refers to the signal ratio)
# In short: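 Reporter induction in HRE-bla ME-180 cells is taken as agonism: cells sit 5 hrs after plating, receive compounds or DMSO only, incubate 17 hrs at 37C under 5% CO2, and are loaded with CCF4-AM for beta-lactamase FRET measurement.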
# [17] = A CellTox Green Cytotoxicity Assay to monitor cytotoxicity in HEK293 cells - 24 hour (AID 1224875); also: nearly all actives have a fitted effect of over 45% in size
# In short: as §3
# [18] = qHTS assay to identify small molecule antagonists of the estrogen related receptor (ERR) signaling pathway from Tox21 library (AID 1224848); also: nearly all actives have a fitted effect of over 50% in size; also: potency is read from the fitted curve at half-maximal effect
# In short: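 Compounds dissolved in DMSO are pin-transferred onto ERR reporter cells (2,000 per well) that have settled for 6 h at 37 C. Plates then incubate 18 h at 37 C before ONE-Glo luciferase reagent and a luminescence read 30 min later.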
# [19] = qHTS assay to identify small molecule agonists of the estrogen related receptor (ERR) signaling pathway from Tox21 library (AID 1224849; calls by dose curve; also: nearly all actives have a fitted effect of over 15% in size); conditions: ERR reporter cell line, ONE-Glo luciferase, 18 h; at 92.4 µM (top of the series) unless noted
# In short: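 Tox21 compounds tested for ERR agonism in an NTP reporter cell line: 18 h treatment at 37 C, then ONE-Glo luminescence.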
Compound,Potency [1],Potency [2],Potency [3],outcome [4],Potency [5],Potency [6],Potency [7],Potency [8],Potency [9],outcome [10],max response [11] [%],Potency [12],Potency [13],Potency [14],Potency [15],outcome [16],Potency [17],Potency [18],"activity change, positive = activation [19]",Potency [11]
Cc1ccc(Cl)c(OCC(O)CNC(C)(C)C)c1 (stereo not given),inactive,inactive,inactive,inactive,inactive,inactive,inactive,inactive,inactive,inactive,1.75,inactive,inactive,inactive,inactive,,,,,
C=CC(C)(O)CC/C=C(/C)CCC=C(C)C (stereo not given),inactive,,inactive,inactive,,inactive,,inactive,inactive,inactive,0.65,inactive,inactive,inactive,inactive,inactive,inactive,,,
Cc1c(Cl)cccc1[N+](=O)[O-],inactive,inactive,inactive,inactive,inactive,inactive,inactive,inactive,inactive,inactive,-7.04,inactive,inactive,inactive,inactive,,,,,
C[C@]12CCC(=O)C=C1[C@@H]1C[C@@H]1[C@H]1[C@@H]3[C@@H]4C[C@@H]4[C@@]4(CCC(=O)O4)[C@@]3(C)CC[C@@H]12,,inactive,,inactive,,inactive,inactive,inactive,,inactive,,inactive,inactive,inactive,inactive,inactive,inactive,26.6 µM (active),-43.4% [at 42.5 µM],
Oc1ccc(CCNCCCCCCNCCc2ccccc2)cc1O,,,inactive,inactive,26.8 µM (active),inactive,,inactive,23.9 µM (active),inactive,,inactive,,inactive,,inactive,inactive,,-19.4% [at 42.5 µM],23.9 µM (active)
Cc1nc2sccn2c(=O)c1CCN1CCC(=C(c2ccc(F)cc2)c2ccc(F)cc2)CC1,,inactive,,inactive,3.38 µM (active),inactive,inactive,inactive,3.01 µM (active),inactive,,,inactive,inactive,inactive,,inactive,26.6 µM (active),-44.9% [at 42.5 µM],4.25 µM (active)
CCC(=O)O[C@@H]1C[C@H]2CC[C@]1(C)C2(C)C,,inactive,inactive,inactive,inactive,inactive,inactive,inactive,inactive,inactive,-11.1,inactive,inactive,inactive,inactive,,inactive,inactive,0.21%,
C=C(C)C(=O)OCCCCCCCCCCOC(=O)C(=C)C,inactive,,inactive,inactive,inactive,inactive,inactive,inactive,,inactive,-16.4,inactive,inactive,inactive,inactive,inactive,inactive,inactive,1.48%,
